NTR1 ag: NTR1 (human) agonism. NTR1-U2OS beta-arrestin-GFP spot imaging, agonist mode. activation, % at 20 µM. P30989. 330,000 tested, 0.17% active;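 active means activation at or above 40% of the spot to cytoplasm intensity ratio, with at least 20 cells analyzed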;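 further: 0% = DMSO without peptide and 100% = 100 nM NTR1 peptide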
Target sequence (P30989 whole entry, looked up): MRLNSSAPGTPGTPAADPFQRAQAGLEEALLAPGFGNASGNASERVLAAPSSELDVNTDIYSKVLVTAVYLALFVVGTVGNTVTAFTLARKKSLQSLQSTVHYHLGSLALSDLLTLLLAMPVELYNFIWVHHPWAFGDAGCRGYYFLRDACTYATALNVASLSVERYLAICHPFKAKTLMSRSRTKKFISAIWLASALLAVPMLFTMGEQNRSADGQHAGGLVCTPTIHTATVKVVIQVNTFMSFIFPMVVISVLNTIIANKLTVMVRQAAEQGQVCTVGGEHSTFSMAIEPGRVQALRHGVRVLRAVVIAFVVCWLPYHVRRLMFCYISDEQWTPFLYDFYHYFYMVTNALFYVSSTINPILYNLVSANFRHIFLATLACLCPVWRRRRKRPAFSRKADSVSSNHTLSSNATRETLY
Beta cell apopt: blocks beta cell apoptosis. INS-1E cytokine-induced death, ATP luminescence, 48 h; percent of positive-control rescue, neutral wells zero. protection from apoptosis, % (test concentration not listed). 300,000 tested, 0.8% active. AID 435005;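 active means Every replicate reaches about 75%, or at least half do and their mean reaches it too, limit read from the data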;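 further: 0% = cytokine-treated negative control wells and 100% = positive control rescue; higher means more ATP so stronger rescue from cytokine killing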
697 NFkB inh: inhibitors of the PMA/ionomycin-induced NF-kB reporter in 697 B cells; inhibition, % at 4 µM; 330,000 tested, 0.33% active; 697 B-cell NF-kB luciferase reporter, 16 h; in the data active means inhibition above about 35%
Jurkat NFkB inh: lowers PMA/ionomycin-induced NF-kB signal in Jurkat cells; 330,000 tested, 0.53% active; inhibition, % at 4 µM; AID 435003; PMA/ionomycin-induced NF-kB luciferase reporter, luminescence; in the data active means inhibition above about 50%
Mdm2 MdmX PPI: disrupts the human Mdm2-MdmX interaction. inhibition, % at 8 µM. 330,000 tested, 3% active. AID 485346. SaOS-2 split-luciferase Mdm2/MdmX complementation, luminescence;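 active means inhibition of at least 50% at 8 µM in the primary screen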
A1 inh: inhibitors of the anti-apoptotic protein A1, read as caspase activation | MEF A1-2A-BIM cells, Caspase-Glo 3/7 luminescence, 3 h; percent of clofoctol response, vehicle zero | caspase activation, % (no concentration beside the values) | 330,000 tested, 0.066% active;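 active means over half of replicate activation scores above 10%, or exactly half above 10 with the replicate mean above 10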
Mdm2-MdmX conf: confirmation of human Mdm2/MdmX interaction inhibitors; shares compounds with Mdm2 MdmX PPI; Mdm2-MdmX binding, luminescent assay; inhibition, % at 8 µM; 10,000 tested, 55% active; in the data active means inhibition above about 40%
Full FLuc ctr: full-length luciferase inhibition in Mdm2/MdmX counter-screen. 6,200 tested, 77% active. SaOS-2 full-length luciferase counterscreen, luminescence. shares compounds with Mdm2 MdmX PPI. inhibition, % at 8 µM;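 active means mean inhibition at 8 µM reaching about 37%, which flags the compound as non-specific, limit read from the data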;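 further: p53-null SaOS-2 cells with luciferase driven by a doxycycline-inducible promoter; compound on cells about two nights before reading with doxycycline added after day one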
* marks the source's active call; other numbers are inactive results; ? = inconclusive; nt = not tested or not shown. Most compounds without a hit are left out; they make up all but 3.8% or so of the library.

SMILES | NTR1 ag | Beta cell apopt | 697 NFkB inh | Jurkat NFkB inh | Mdm2 MdmX PPI | A1 inh | Mdm2-MdmX conf | others
Oc1ccc(Oc2ccc(Oc3ccc(O)cc3)cc2)cc1 | 4 | 5 | -22 | 7 | 35 | 1 | nt
Cc1nn(-c2ccccc2)c(C)c1/C=N/NC(=O)CSc1nc2ccccc2c(=O)n1-c1ccc(Br)cc1 | 0 | 62 | -6 | -17 | 74* | 7.1* | 65* | Full FLuc ctr=74*
Cc1ccc(NC(=S)NNC(=S)Nc2cccc(C(F)(F)F)c2)cc1 | 8 | 14 | -14 | -1 | -8 | 0 | nt
Cc1ccc(NC(=S)N2CCC(NC(=O)c3ccc(F)cc3)CC2)cc1 | -1 | 2 | 13 | 6 | 2 | 0 | nt
O=C(NC1CC(=O)N(c2ccccc2)C1)C1CC1 (centres undefined) | 0 | 4 | 10 | 2 | -1 | 0 | nt
COc1ccc(-c2nnc(SCC(=O)Nc3sc4c(c3C#N)CCCC4)n2-c2ccccc2)cc1 | 13 | nt | -17 | -2 | 78* | 0 | 0
O=C(CCS(=O)(=O)c1ccccc1)Nc1nc2c(s1)COc1ccccc1-2 | 0 | -15 | 7 | 21 | 63* | 0 | 10
COc1ccc(Nc2nc(-c3cccs3)nc3ccccc23)cc1S(=O)(=O)N1CCOCC1 | 21 | 29 | 9 | 27 | 85* | 1 | 82* | Full FLuc ctr=57*
CCOc1ccc(NC(=S)NC(=O)/C=C/c2ccc(OC)c(OC)c2)c([N+](=O)[O-])c1 | 3 | 19 | -21 | -13 | 39 | ? | nt
O=C(NCCc1ccccc1)C1CCC(Cn2c(=O)c3ccccc3n(Cc3cccc(F)c3)c2=O)CC1 (centres undefined) | 3 | 4 | -10 | 5 | 49 | 0 | nt
O=C(CN1C(=O)/C(=C/c2cccc(Br)c2)SC1=S)Nc1cccnc1 | 4 | 6 | 10 | 1 | -6 | -1 | nt
O=C1N/C(=N\N=C\c2cccnc2)SC1Cc1ccc(SC(F)F)cc1 (centres undefined) | 6 | 88* | -34 | -1 | 64* | 0 | 72* | Full FLuc ctr=44*
Cc1ccc(C(=O)/C=C/c2ccccc2[N+](=O)[O-])cc1 | 11 | -11 | -23 | -67 | -74 | -1 | nt
Cc1cc2c(cc(C(=O)OCC(=O)NCc3cccs3)n2C(C)C)o1 | 3 | -1 | -60 | 35 | 63* | 0 | 50* | Full FLuc ctr=77*
Cc1ccc(NC(=O)COc2ccccc2CNC(C)(C)CC(C)(C)C)cc1 | 32 | 34 | 1 | 5 | 90* | 1 | 53* | Full FLuc ctr=59*
c1ccc(CN2CCN(c3nc(-c4ccccn4)nc4ccccc34)CC2)cc1 | 0 | nt | -19 | -6 | 23 | 0 | nt
O=C(CN1CCCc2ccccc21)N/N=C/c1c(O)ccc2ccccc12 | 4 | 66 | -39 | 11 | 81* | 0 | 91* | Full FLuc ctr=30
Cc1nc(SCC(=O)N2CCOCC2)c2c(=O)n(C)c(=O)n(CC(C)C)c2n1 | 0 | 4 | -1 | -9 | 1 | -1 | nt
COc1ccc(-c2nc(CS(=O)(=O)CC(=O)NCc3cccc(F)c3)c(C)o2)cc1 | 2 | -5 | 12 | 3 | 9 | 0 | nt
CCCCn1c(N)c(N(CCOC)C(=O)c2ccc(S(=O)(=O)N3CCC(C)CC3)cc2)c(=O)[nH]c1=O | 1 | -5 | 21 | 5 | 4 | 0 | nt
O=C(CSc1nnc(SCc2ccccc2)s1)N/N=C/C=C\c1ccco1 | 2 | -6 | 2 | -1 | 15 | -1 | nt
Cn1c(=O)c(C(=O)COC(=O)c2cc(C(F)(F)F)nc3ccccc23)c(N)n(Cc2ccccc2)c1=O | 2 | 11 | -17 | 16 | 44 | 0 | nt
COc1cc(/C=C/[N+](=O)[O-])ccc1OC(=O)c1cc2ccccc2oc1=O | 40 | 18 | -12 | -10 | 51* | 1 | 3
COc1ccc(-c2n[nH]c(C)c2-c2ccc(Cl)cc2)c(O)c1OC | 8 | -10 | 16 | -3 | 87* | -1 | 73* | Full FLuc ctr=39*
CC1CCC(NC(=O)CN(C)S(=O)(=O)c2ccc3c(c2)CCC(=O)N3)CC1 (centres undefined) | 1 | 1 | 8 | -3 | 8 | 0 | nt
SMILES | NTR1 ag | Beta cell apopt | 697 NFkB inh | Jurkat NFkB inh | Mdm2 MdmX PPI | A1 inh | Mdm2-MdmX conf | others
CNC[C@@H](C)NC[C@@H](Cc1ccccc1)NCCc1ccccc1 | -1 | 4 | 6 | 1 | 69* | 1 | 36
COCCn1c(C)cc(C(=O)CSc2nc3ccccc3s2)c1C | 7 | 7 | -187 | -99 | 66* | -3 | 70* | Full FLuc ctr=146*
O=C(N[C@@H]1C/C=C\C[C@H](CC(=O)N(CCO)Cc2ccccc2)C(=O)NC[C@@H](c2ccccc2)OC1=O)OCC1c2ccccc2-c2ccccc21 | 6 | 26 | 7 | -4 | 51* | 0 | 7
CCOC(=O)c1c(NC(=O)COc2ccccc2)sc2c1CC(C)(C)NC2(C)C | 10 | -9 | -30 | 1 | 77* | 0 | 41* | Full FLuc ctr=54*
CCN1CCN(Cc2ccc(NC(=O)c3cc(NC(=O)C(=O)c4c[nH]c5ccccc45)cc(OC)c3)cc2C(F)(F)F)CC1 | -5 | 98* | -22 | 9 | 99* | 0 | 20
COc1ccc(/C=C/C(=O)NC(=S)Nc2cc3oc4ccccc4c3cc2OC)cc1 | 0 | -7 | 8 | -10 | 90* | 1 | 21
COc1ccc(OC)c2sc(N(CCCN(C)C)C(=O)CCS(=O)(=O)c3ccccc3)nc12 | 21 | nt | 22 | 21 | 82* | ? | 77* | Full FLuc ctr=21
CN1CCC(N(C)C(=O)c2ccc(Cl)c(S(=O)(=O)N(C)c3ccc(Cl)cc3)c2)CC1 | 1 | 4 | -6 | -10 | 13 | 1 | nt
Cc1ccn2c(Nc3ccccc3)c(-c3ccccn3)nc2c1 | 4 | 96* | 1 | -1 | 81* | 0 | 83* | Full FLuc ctr=21
COc1ccc(C2NCCc3c2[nH]c2ccccc32)cc1COc1ccc(F)cc1 (centres undefined) | 4 | 104* | 22 | -4 | 69* | 1 | 37
Cc1cc(C)cc(S(=O)(=O)c2cn(C)c3cc(N4CCN(C)CC4)c(F)cc3c2=O)c1 | 4 | -5 | 12 | -10 | 96* | 0 | 12
CN(CC(=O)NC1(C)CCS(=O)(=O)C1)S(=O)(=O)c1ccc(Cl)cc1 (centres undefined) | 0 | 0 | -16 | -3 | 8 | 0 | nt
Cc1ccc2nc(NC(=O)C3CCCN(S(=O)(=O)c4cccc5nsnc45)C3)sc2c1 (centres undefined) | -6 | 13 | -17 | -16 | 38 | 0 | nt
Cc1ccc(NC(=O)Cn2nnc(C(=O)NCc3cccs3)c2N)c(C)c1 | 1 | nt | -25 | 1 | 69* | 0 | 23
CCc1nnc(NC(=O)CSc2nc(-c3ccccc3)nc3ccccc23)s1 | 9 | -1 | -7 | -9 | 78* | -1 | 50* | Full FLuc ctr=90*
CCO/C(=C/c1sc2ccc(OC)cc2[n+]1CCCS(=O)(=O)[O-])CC | -1 | 2 | 10 | -6 | -5 | 0 | nt
NC(=O)c1ccc(N=Nc2c(-c3ccccc3)[nH]n(-c3ccccc3)c2=O)cc1 | 6 | 0 | -4 | 4 | 93* | 0 | 85* | Full FLuc ctr=108*
